# Source: the supplement of paper PMC10849652
# The full data set covers some 7,900 targets. This sample favours those with a hit. About 0.6% of all pairs of compound and target were hits. Unmarked numbers belong to inactive results.
# Compound: CS(=O)(=O)N1CCN(Cc2cc3nc(-c4cccc5[nH]ncc45)nc(N4CCOCC4)c3s2)CC1 [pictilisib]
# Assay: log2 fold change, soluble protein after heating vs DMSO (PISA); higher = thermal stabilisation; K562 cells, 10 uM, 30 min; active = over 0.2 and 3.5 SD of the protein, either way, in both replicates (recomputed)
# Outline: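 K562 cells at 2×10^6 cells/mL were given 10 μM compound for 30 min. Aliquots then went through 3 min of heating across 48°C-58°C, were pooled, and were extracted in PBS with 0.5% NP-40 at 4°C, and the supernatant after 21,000xg for 90 min was quantified by TMTpro 16plex LC-MS/MS with channel sums equalised. Thermal stability relative to control samples, from duplicates, is given as log2 fold change.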
# UniProt Q9Y6H3, sequence (Q9Y6H3 whole entry, looked up): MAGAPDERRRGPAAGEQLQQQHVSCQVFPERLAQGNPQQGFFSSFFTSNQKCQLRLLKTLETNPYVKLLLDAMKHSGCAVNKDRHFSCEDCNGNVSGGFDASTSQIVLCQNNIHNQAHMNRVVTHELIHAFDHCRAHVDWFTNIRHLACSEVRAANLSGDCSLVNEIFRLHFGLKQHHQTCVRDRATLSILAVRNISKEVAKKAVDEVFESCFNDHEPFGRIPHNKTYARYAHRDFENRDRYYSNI
# UniProt P52895, sequence (P52895 whole entry, looked up): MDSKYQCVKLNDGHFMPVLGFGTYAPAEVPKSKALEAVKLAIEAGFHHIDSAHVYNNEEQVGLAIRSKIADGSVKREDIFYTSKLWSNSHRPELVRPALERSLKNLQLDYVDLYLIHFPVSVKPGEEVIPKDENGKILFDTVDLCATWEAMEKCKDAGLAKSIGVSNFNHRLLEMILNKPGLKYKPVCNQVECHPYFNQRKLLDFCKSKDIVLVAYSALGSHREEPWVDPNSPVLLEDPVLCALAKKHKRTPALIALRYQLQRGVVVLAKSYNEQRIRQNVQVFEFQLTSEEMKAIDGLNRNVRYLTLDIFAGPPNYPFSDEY
# UniProt P11766, sequence (P11766 whole entry, looked up): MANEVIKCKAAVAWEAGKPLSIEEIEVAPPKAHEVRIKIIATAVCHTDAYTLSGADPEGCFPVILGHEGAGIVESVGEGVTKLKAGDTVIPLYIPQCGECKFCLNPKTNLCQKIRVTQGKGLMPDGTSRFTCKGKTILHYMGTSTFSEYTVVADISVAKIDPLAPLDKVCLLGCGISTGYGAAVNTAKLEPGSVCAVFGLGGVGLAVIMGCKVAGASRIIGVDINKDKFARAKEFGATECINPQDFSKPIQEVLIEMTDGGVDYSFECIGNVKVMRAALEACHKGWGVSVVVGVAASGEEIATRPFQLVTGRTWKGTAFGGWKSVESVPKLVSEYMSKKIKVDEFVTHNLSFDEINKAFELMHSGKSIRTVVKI
# UniProt Q5JTZ9, sequence (Q5JTZ9 whole entry, looked up): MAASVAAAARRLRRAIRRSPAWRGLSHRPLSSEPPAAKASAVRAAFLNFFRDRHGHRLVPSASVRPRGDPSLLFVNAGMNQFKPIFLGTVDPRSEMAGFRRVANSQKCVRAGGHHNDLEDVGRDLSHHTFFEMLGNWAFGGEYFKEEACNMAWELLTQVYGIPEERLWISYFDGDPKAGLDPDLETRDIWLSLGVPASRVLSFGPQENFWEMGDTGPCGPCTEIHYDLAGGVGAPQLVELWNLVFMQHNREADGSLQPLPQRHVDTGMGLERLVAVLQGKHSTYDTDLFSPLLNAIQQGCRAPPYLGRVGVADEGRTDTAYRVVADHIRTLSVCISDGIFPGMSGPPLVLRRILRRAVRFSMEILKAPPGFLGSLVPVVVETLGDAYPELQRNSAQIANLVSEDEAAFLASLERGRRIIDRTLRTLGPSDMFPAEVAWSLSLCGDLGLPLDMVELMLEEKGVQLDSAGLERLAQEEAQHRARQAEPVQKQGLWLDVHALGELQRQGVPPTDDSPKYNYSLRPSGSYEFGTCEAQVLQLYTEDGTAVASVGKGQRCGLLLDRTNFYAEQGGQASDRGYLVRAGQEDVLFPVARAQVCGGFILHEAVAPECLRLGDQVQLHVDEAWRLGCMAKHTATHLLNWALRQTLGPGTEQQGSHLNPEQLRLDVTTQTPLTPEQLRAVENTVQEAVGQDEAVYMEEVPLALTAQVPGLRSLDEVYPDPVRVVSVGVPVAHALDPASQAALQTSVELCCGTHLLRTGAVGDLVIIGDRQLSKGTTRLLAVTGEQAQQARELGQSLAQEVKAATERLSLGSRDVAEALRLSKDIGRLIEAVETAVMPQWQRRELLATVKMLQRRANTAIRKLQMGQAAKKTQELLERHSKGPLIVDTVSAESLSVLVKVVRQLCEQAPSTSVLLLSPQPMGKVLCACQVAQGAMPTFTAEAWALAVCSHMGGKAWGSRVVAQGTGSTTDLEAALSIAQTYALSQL
# UniProt Q16864, sequence (Q16864 whole entry, looked up): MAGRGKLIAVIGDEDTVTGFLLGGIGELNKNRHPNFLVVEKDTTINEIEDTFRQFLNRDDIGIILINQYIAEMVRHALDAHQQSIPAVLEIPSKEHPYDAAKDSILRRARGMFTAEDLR
# UniProt P05091, sequence (P05091 whole entry, looked up): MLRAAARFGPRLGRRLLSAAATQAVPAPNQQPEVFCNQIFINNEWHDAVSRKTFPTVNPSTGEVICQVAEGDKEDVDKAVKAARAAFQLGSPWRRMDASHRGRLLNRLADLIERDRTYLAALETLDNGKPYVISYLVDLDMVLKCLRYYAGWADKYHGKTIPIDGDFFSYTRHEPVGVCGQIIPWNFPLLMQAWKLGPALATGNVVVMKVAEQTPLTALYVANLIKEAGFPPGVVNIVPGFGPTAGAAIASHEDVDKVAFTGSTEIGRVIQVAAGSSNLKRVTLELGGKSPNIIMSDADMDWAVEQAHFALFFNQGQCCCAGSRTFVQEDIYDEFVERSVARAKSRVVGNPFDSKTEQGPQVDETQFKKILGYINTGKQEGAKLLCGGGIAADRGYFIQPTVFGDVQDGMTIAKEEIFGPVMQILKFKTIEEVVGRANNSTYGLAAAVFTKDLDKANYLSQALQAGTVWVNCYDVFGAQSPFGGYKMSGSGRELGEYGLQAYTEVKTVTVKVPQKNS
# UniProt Q14137, sequence (Q14137 whole entry, looked up): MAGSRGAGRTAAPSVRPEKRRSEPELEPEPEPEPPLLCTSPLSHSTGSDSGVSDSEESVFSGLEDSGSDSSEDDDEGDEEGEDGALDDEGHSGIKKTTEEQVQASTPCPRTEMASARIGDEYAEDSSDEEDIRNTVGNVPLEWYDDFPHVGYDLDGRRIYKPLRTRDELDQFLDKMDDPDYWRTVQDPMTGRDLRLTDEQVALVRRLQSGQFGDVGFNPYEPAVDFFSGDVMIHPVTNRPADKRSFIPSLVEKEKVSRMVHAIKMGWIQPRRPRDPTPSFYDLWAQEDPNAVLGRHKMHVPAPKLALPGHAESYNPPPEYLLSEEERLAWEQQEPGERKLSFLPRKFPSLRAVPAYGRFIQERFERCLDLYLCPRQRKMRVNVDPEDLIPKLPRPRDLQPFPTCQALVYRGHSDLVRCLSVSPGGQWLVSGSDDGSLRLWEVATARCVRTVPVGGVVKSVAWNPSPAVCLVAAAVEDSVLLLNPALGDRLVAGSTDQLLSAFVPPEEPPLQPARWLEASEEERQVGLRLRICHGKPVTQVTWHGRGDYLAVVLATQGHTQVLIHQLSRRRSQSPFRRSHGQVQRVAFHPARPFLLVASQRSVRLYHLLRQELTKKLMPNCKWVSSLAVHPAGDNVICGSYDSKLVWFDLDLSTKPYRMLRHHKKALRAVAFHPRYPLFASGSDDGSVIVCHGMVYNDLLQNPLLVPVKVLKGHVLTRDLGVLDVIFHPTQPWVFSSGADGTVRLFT
# UniProt P54709, sequence (P54709 whole entry, looked up): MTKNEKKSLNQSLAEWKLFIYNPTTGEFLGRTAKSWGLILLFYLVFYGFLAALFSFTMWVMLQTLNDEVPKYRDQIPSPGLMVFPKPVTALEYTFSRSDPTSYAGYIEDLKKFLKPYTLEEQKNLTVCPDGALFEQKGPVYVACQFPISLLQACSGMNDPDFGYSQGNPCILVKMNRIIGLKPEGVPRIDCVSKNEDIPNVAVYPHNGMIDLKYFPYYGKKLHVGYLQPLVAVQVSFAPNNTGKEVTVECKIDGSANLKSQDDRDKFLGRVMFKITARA
# UniProt Q9Y312, sequence (Q9Y312 whole entry, looked up): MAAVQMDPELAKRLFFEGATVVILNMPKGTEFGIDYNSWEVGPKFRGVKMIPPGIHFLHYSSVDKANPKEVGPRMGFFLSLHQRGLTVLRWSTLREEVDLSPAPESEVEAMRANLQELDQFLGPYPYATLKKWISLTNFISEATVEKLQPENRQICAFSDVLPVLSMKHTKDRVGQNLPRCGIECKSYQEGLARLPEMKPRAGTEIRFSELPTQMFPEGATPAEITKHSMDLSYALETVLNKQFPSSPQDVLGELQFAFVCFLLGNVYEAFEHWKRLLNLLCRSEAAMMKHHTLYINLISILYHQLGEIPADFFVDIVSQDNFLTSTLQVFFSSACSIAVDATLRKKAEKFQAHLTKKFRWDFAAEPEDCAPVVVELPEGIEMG
# UniProt Q15904, sequence (Q15904 whole entry, looked up): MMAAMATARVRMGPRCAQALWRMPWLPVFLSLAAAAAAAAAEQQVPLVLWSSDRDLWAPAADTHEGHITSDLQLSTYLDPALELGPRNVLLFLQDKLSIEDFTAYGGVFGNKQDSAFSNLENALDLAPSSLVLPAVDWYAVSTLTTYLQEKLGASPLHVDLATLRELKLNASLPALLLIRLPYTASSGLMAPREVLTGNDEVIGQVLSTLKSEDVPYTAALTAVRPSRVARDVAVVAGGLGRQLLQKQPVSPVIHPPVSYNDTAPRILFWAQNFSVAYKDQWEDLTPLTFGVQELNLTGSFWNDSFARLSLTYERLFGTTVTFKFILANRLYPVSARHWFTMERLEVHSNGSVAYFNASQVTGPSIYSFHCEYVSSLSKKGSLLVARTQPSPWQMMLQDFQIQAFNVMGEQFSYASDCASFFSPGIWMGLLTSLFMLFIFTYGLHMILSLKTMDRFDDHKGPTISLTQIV
# UniProt Q9BRQ8, sequence (Q9BRQ8 whole entry, looked up): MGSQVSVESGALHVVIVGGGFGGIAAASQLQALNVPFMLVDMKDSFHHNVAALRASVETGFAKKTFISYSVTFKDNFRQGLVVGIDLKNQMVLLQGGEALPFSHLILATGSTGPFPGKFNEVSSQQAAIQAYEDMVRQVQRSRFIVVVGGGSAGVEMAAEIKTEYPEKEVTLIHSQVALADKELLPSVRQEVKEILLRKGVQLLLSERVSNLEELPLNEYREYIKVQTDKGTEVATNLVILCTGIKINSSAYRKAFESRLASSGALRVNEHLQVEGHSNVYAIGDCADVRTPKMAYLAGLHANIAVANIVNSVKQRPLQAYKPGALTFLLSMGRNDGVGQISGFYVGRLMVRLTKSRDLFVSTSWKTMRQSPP
row,Target,log2 fold change
1,ARGLU1 (UniProt Q9NWB6),-0.027
2,ACTR1B (UniProt P42025),0.127
3,ALG11 (UniProt Q2TAA5),0.032
4,AKR1C2 (UniProt P52895),0.165
5,ATG9A (UniProt Q7Z3C6),0.075
6,ADH5 (UniProt P11766),0
7,AAR2 (UniProt Q9Y312),-0.082
8,APPL1 (UniProt Q9UKG1),0.033
9,ACAD9 (UniProt Q9H845),0.082
10,ALDH2 (UniProt P05091),0.043
11,ARL1 (UniProt P40616),-0.135
12,ATP1B3 (UniProt P54709),-0.012
13,ATP6AP1 (UniProt Q15904),-0.017
14,ACSL1 (UniProt P33121),0.041
15,ALDH9A1 isoform 3 (UniProt P49189),-0.002
16,BOP1 (UniProt Q14137),0
17,ATP6V1F isoform 2 (UniProt Q16864),-0.054
18,BTAF1 (UniProt O14981),-0.032
19,AIFM2 (UniProt Q9BRQ8),0.121
20,BCCIP isoform 2 (UniProt Q9P287),-0.021
21,ANXA5 (UniProt P08758),-0.021
22,ADRM1 (UniProt Q16186),-0.013
23,ATP9B (UniProt O43861),0.012
24,ACSL3 (UniProt O95573),0.022
25,ATP23 (UniProt Q9Y6H3),0.018
26,ACO2 (UniProt Q99798),0.041
27,ARFIP1 (UniProt P53367),-0.076
28,AGPAT5 (UniProt Q9NUQ2),0.062
29,AARS2 (UniProt Q5JTZ9),0.06
